In PubChem BioAssay (NCI):
The panel holds about 83,000 compounds, 20% with a hit somewhere; the sample as a whole holds those more often.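 Plates (96-well) were seeded with cells, treated with compound at one concentration, and incubated for 48 hours before percent growth was determined.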 Active and inactive are the calls of the source. The calls were made as follows: active = growth percent below 10; inactive = the rest.

system: HL-60(TB) leukemia; test: NCI-60 one-dose screen, 48 h (100 = growth as untreated, 0 = no growth, -100 = all killed); conditions: 10 µM unless noted

SMILES	growth
Cc1ncc(C#N)c(N)n1	109% (inactive)
C=C1CCC2C3(C)COC(c4ccc(OC)cc4Br)OC3CCC2(C)C1/C=C/C1=CCOC1=O (stereo not drawn)	31.8% (inactive)
CCCc1cc(=O)oc2c3c(c4c(c12)OC(C)(C)C=C4)O[C@@H](C)[C@H](C)C3=O	48.3% (inactive)
